This note sets out measurements from PubChem BioAssay (NCI).

About 83,000 compounds went through this panel and 20% of them were active in at least one assay; those are over-represented in the sample as a whole.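 Percent growth is the endpoint: 0 to 100 indicates growth inhibition (40 means 60% inhibition), 0 means no net growth, and negative values indicate cell death.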 Active and inactive are the calls of the source. How the source made its calls: active means growth percent below 10; inactive means the rest.

In this assay the test system is OVCAR-4 ovarian. In words: NCI-60 one-dose screen, 48 h (100 = growth as untreated, 0 = no growth, -100 = all killed). The conditions noted are these: 10 µM unless noted.
`O=[N+]([O-])c1cc(/C=N/Nc2nc(N/N=C/c3ccc(Cl)c([N+](=O)[O-])c3)nc(N3CCCCC3)n2)ccc1Cl`: the growth is 86.9% (inactive).

As for `COc1c(N2CC3CCCNC3C2)c(F)cc2c(=O)c(C(=O)N/N=C/c3ccccc3)cn(C3CC3)c12` (centres undefined), the growth is 93.1% (inactive).

With `O=C(CNc1nc(-c2cccc([N+](=O)[O-])c2)cs1)Nc1cccc(Cl)c1`, the growth was 102% (inactive).

`O=S(=O)(NCCNc1nccc(-n2cnc3ccccc32)n1)c1ccc(C(F)(F)F)cc1`: the growth was 28.4% (inactive).

On to `CC(C)(C)c1ccc(C(=O)Nc2sc3c(c2C(N)=O)CC/C(=N\O)C3)cc1`, for which the growth was 10% (inactive).

In the case of `CC(=O)c1nnn(-c2c(C(=O)n3nc(C)cc3C)sc(=S)n2-c2ccccc2)c1C`, the growth is 100% (inactive).

As for `CNC(=O)c1c(NC(=O)c2ccccc2C(F)(F)F)sc2c1CCC(=O)C2`, the growth was 16.2% (inactive).

Regarding `O=C(NNc1nc2cc(F)c(F)cc2n2cccc12)c1cnccn1`, the growth is 20.3% (inactive).

On to `COc1cc(Nc2c(C#N)cnn3cc(-c4cnn(CC(C)(C)O)c4)cc23)ccc1Cl`, for which the growth is 42.6% (inactive).

As to `CCCCCCCn1cc2c(N[C@H](C)c3ccccc3)ncnc2n1`, the growth is 100% (inactive).

For the molecule `O=C(Cn1cc(-c2ccccc2)nn1)Nc1nc(-c2ccc(Cl)cc2)cs1`, the growth was 92.7% (inactive).

Turning to `CCOC(=O)C(=O)CC(=O)N1C(=S)NC(=O)C1CC(C)C` (centres undefined), the growth was 102% (inactive).

`O=C1Nc2ccccc2/C1=C/c1ccc(CO)n1-c1ccc(Cl)cc1`: the growth was 89.9% (inactive).

Turning to `CCO/C=N/C1=C(C#N)C(c2ccc(OC)cc2)c2sc3c(CC)cccc3c2O1` (centres undefined), the growth was 65% (inactive).

Consider `O=C1[C@@H]2Cc3c([nH]c4ccccc34)[C@H](c3c(Cl)cccc3Cl)N2C(=O)CN1C1CCN(CC2CCCCC2)CC1`, for which the growth is 90.2% (inactive).

For the molecule `Cc1nn(-c2ccccc2)c2ncnc(N/N=C/c3cccc(O)c3)c12`, the growth was 30.2% (inactive).

Take `CS(=O)(=O)Nc1cc(-c2ccc3ncc(C#N)c(NCc4cccc(F)c4)c3c2)cnc1Cl`: the growth was 11.3% (inactive).

For the molecule `Cc1ccc(-n2cc(/C=C/C(=O)c3ccc(O)cc3)c(-c3ccc(S(C)(=O)=O)cc3)n2)cc1`, the growth is 98.7% (inactive).

With `CC1(C)NCCC[C@]2(C)[C@H]3C/C(=N\O)C4[C@@H]5C[C@@](C)(CO)CC[C@]5(C)CC[C@@]4(C)[C@]3(C)CC[C@@H]12` (some centres undefined), the growth was 99.4% (inactive).

For `C#CCNC1CCC(c2csc(C#C)n2)=C1C` (centres undefined), the growth is 90.3% (inactive).

Turning to `NS(=O)(=O)c1ccc(Nc2nc(Nc3ccccc3)nc3nnc(SCC(=O)NC4CCCCC4)n23)cc1`, the growth is 108% (inactive).

Turning to `O=C(CNc1nc(-c2cccc([N+](=O)[O-])c2)cs1)Nc1cccc([N+](=O)[O-])c1`, the growth was 5.36% (active).

Turning to `O=C(CSc1nc2ccccc2c(=O)n1-c1ccc(Cl)cc1)N/N=C/c1ccc(N2CCCCC2)cc1`, the growth is 58.6% (inactive).

Turning to `O=C(c1ccc(Cl)cc1)C1[C@H](c2ccc(Cl)cc2)[C@@H](c2ccccc2)NC12C(=O)Nc1ccccc12` (some centres undefined), the growth is 59.7% (inactive).

As for `CC(=O)c1ccc(Nc2nc(SCC(C)C)nc(-c3ccc(F)cc3)c2C#N)cc1`, the growth is 115% (inactive).

With `Fc1ccc(-c2cc3nc(C(Cl)Cl)nc(-c4ccc(F)cc4)n3n2)cc1`, the growth was -9.54% (active).

With `CNc1ncc2cc(-c3ccc(-c4ncccc4F)cc3Cl)c(=O)n(CC3OCC(N)CO3)c2n1` (centres undefined), the growth is 117% (inactive).

As to `C#C[C@]1(O)CC[C@H]2[C@@H]3CC=C4c5sc(-c6ccc7c(c6)OCO7)nc5CC[C@]4(C)[C@H]3CC[C@@]21C`, the growth was 34.9% (inactive).

Turning to `C=CCn1c(SCC(=O)Nc2ccc(C(=O)/C=C/c3ccc(C)cc3)cc2)nnc1-c1c[nH]c2ccccc12`, the growth was 81.3% (inactive).
